Most compounds without a hit are left out; they make up all but 4% or so of the library.
Peg3 promoter: inhibitors of Peg3 promoter. HeLa PEG-Prom luciferase reporter, luminescence, overnight. inhibition, % at 20 µM. 360,000 tested, 1.7% active. AID 588405;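 active means inhibition of at least 50% at 20 µM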
KKLEB tox: reduces viability of KKLEB cystic fibrosis airway cells; KKLEB CF airway cells viability, ATPlite luminescence, overnight; active compounds read low; cells stimulated with P. aeruginosa culture filtrate; activity change (cytotoxicity), % at 5 µM; 360,000 tested, 0.36% active;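 active means corrected activity change at or below -50% at 5 µM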
HIF-2a block: HIF-2a inhibition; 786-0 RCC cells HIF-2a reporter, luciferase luminescence, overnight; inhibition, % at 18.8 µM; 360,000 tested, 0.72% active; AID 624352;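 active means inhibition of the luminescence signal of 40% or more relative to plate controls, in a single-dose primary screen at 18.75 µM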
CF NFkB inh: blocks PAF-induced NF-kB reporter in cystic fibrosis cells. KKLEB NF-kB-GFP reporter, GFP fluorescence overnight. inhibition, % at 5 µM. 360,000 tested, 0.86% active. AID 588850;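 active means at least 50% inhibition at 5 µM, scaled per plate between neutral and stimulator controls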;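 further: PAF is a Pseudomonas aeruginosa culture filtrate used as stimulus; plate controls were PAF-stimulated DMSO wells for no effect and unstimulated DMSO wells for full effect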
TROY NFkB inh: inhibitors of TROY-dependent NF-kB signaling; Q293 LMP1-TROYcd NF-kB luciferase reporter, 4 h; inhibition, % at 10 µM; 360,000 tested, 0.98% active;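 active means compounds whose plate-normalised and pattern-corrected inhibition of the luciferase reporter signal at the single screening dose is 50% or more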
TWEAK Fn14 block: TWEAK-Fn14 signaling inhibition; TWEAK-stimulated Fn14 reporter cells, luciferase luminescence, 8 h; inhibition, % at 10 µM; 360,000 tested, 2% active; in the data active means inhibition above about 50%
CF NFkB inh conf: confirmation of cystic fibrosis induced NF-kB inhibitors; KKLEB CF airway cells, PAF-induced NF-kB-GFP fluorescence, overnight; 1,300 tested, 64% active; shares compounds with CF NFkB inh; inhibition, % at 5 µM; in the data active means inhibition above about 40%;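 further: stimulus PAF is a Pseudomonas aeruginosa filtrate and not platelet activating factor; plate controls were DMSO wells with stimulus for no effect and unstimulated DMSO wells for full effect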
An asterisk follows results filed as active; x = no result shown.

SMILES	Peg3 promoter	KKLEB tox	HIF-2a block	CF NFkB inh	TROY NFkB inh	TWEAK Fn14 block	CF NFkB inh conf
Cn1c(SCC(=O)Nc2ccc(F)cc2)nc2c([nH]c3ccccc32)c1=O	43	-43	25	48	-14	2	x
COC(=O)[C@]12C(=O)NC[C@H](CN1c1ccc(Cl)c(C)c1)N2C	13	-3	13	11	-15	6	x
CCOc1ccc(N(CC(=O)NC2CC3CCC2C3)S(=O)(=O)c2ccc(C)cc2)cc1 (stereo not given)	26	-6	22	26	-1	-13	x
CCOc1ccccc1NC(=S)Nc1ccc2cn[nH]c2c1	-53	2	-60	58*	17	23	67*
O=C(Nc1ccc(Oc2ccc(NC(=O)Nc3ccc([N+](=O)[O-])cc3)cc2)cc1)Nc1ccc([N+](=O)[O-])cc1	46	1	-3	52*	26	87*	61*
COc1ccc(-c2cc(NC=O)c3ncc(-c4ccc(OC)c(OC)c4)n3c2)c(OC)c1	47	-28	10	60*	-1	10	87*
COc1cc(OC)cc(C(=O)OCC(=O)NC2CCCCCCC2)c1	12	-4	18	-13	-1	-1	x
COc1ccc(/C=C/C(=O)c2cc(F)ccc2OC(=O)c2ccccc2C)cc1OC	19	-27	25	54*	24	53*	45*
CC1(C)O[C@@H]2C[C@H]3[C@@H]4C[C@H](F)C5=CC(=O)C=C[C@]5(C)[C@@]4(F)[C@@H](O)C[C@]3(C)[C@]2(C(=O)CO)O1	-8	25	21	73*	24	-26	25
COC(=O)C[C@H]1C=C[C@H](NC(=O)c2cccc(F)c2)[C@@H](CO)O1	x	x	-8	x	x	x	x
Cc1ccccc1NC(=O)N1CCCC(c2nc(-c3ccc(F)cc3)no2)C1 (stereo not given)	-22	9	-14	1	2	-4	x
CC(C)c1ccc(NC(=O)Nc2nc(C(N)CCc3ccccc3)cs2)cc1 (stereo not given)	98*	-44	23	54*	8	-1	12
COCCCNC(CC(=O)Nc1cc(C)cc(C)c1)C(=O)O (stereo not given)	-6	-6	2	12	4	5	x
COc1ccc2ncn(-c3ccccc3)c2c1	-3	-6	12	58*	12	30	57*
CC1=C(/C=C/C(C)=C/C=C/C(C)=C\C(=O)O)C(C)(C)CCC1	-20	-9	13	66*	2	10	70*
CCc1nc2ccc(C(=O)Nc3cc(-c4ccccc4)ccc3OC)cn2c1N(C=O)CCC(C)C	6	-23	5	35	15	26	x
CCOC(=O)c1sc(NC(=O)c2cccc(S(=O)(=O)N3CCc4ccccc43)c2)c(C#N)c1C	40	-32	-16	61*	53*	48	66*
S=C(Nc1ccc(Br)cc1Cl)N1CCCC1	-165	3	-241	7	-41	-24	x
Cc1ccc(S(=O)(=O)Nc2ccc3cc([N+](=O)[O-])ccc3c2[N+](=O)[O-])cc1	48	-24	-26	50*	49	36	75*
COc1ccc(-c2[nH]c(-c3ccc(C(=O)O)cc3)nc2-c2ccccc2)cc1	2	9	3	17	-19	4	x
CC1(C)COC(/C=C/c2cccc([N+](=O)[O-])c2)=N1	-29	-14	-35	52*	-27	36	39
COc1cc([C@@H]2Oc3cc(C4Oc5cc(O)cc(O)c5C(=O)[C@H]4O)ccc3O[C@H]2CO)ccc1O (stereo not given in full)	-12	13	3	51*	14	11	9
O=C(CSc1nnc(-c2cccc(F)c2)o1)N1CCCC1	-96	13	-151	-2	-4	-2	x
O=C(Nc1ccc2c(c1)OCO2)c1cc(-c2ccc(O)cc2)on1	-165	-41	-205	52*	-12	-82	3
CC(C)c1nc(SCC(=O)N2CCCc3ccccc32)c2c(=O)n(C)c(=O)n(C)c2n1	63*	-8	0	64*	21	40	12
SMILES	Peg3 promoter	KKLEB tox	HIF-2a block	CF NFkB inh	TROY NFkB inh	TWEAK Fn14 block	CF NFkB inh conf
COc1cc(-c2cnc3c(NC=O)cc(-c4ccc(S(C)(=O)=O)cc4)cn23)cc(OC)c1OC	23	-11	13	27	0	-13	x
Cc1c(Cc2ccccc2)c(=O)oc2c(C)c(OCC(=O)N[C@@H](Cc3ccccc3)C(=O)O)ccc12	-5	-9	-7	-8	22	-5	x
CCN(c1ccccc1)c1nc(C#N)nc(N(CC)c2ccccc2)n1	1	-25	23	52*	16	10	-20
CCC1=Nc2cc(C(=O)NCc3ccco3)ccc2Sc2ccc(C)cc21	4	-28	35	52*	26	12	80*
O=C1CC(=O)OC(c2ccc([N+](=O)[O-])cc2)O1	103*	-22	86*	90*	10	102*	111*
CCCCNC(=O)c1[nH]c(C2CCNCC2)nc1-c1cccc(C(F)(F)F)c1	x	x	3	x	x	x	x
COc1cccc(/C=N/n2c(C3CCCCC3)n[nH]c2=S)c1	18	-12	7	60*	32	52*	77*
COc1ccc(Cc2c(-c3ccccc3)nc3c4ccccc4ccn23)c(C)c1	-63	-6	-123	-1	0	32	x
Cc1[nH]nc2ncc(C(=O)c3ccccc3O)cc12	26	-13	10	86*	49	59*	94*
CCN1C(=O)[C@H]2[C@@H](c3ccc(OC)cc3)N[C@]3(CCCN(Cc4ccc(F)cc4)C3=O)[C@H]2C1=O	6	2	0	-4	8	2	x
FC(F)(F)c1nnc2c(Sc3ccccc3)nc3ccccc3n12	3	11	-60	79*	-24	12	84*
C=CCn1c(=O)c2c(nc3n2CC(C)CN3CCc2ccccc2)n(C)c1=O (stereo not given)	10	1	5	16	-5	3	x
COC(=O)C1CN(C(=O)C(C)Oc2ccccc2Cl)c2ccccc2O1 (stereo not given)	11	-8	13	21	17	5	x
COc1ccc(NC(=O)N[C@H]2C=C[C@@H](CC(=O)NC3CCC3)O[C@@H]2CO)cc1	x	x	12	x	x	x	x
COc1cccc(/C=N/n2c(N)c(S(=O)(=O)c3cccs3)c3nc4ccccc4nc32)c1OC	4	15	3	54*	3	18	11
O=C(Oc1ccc(F)cc1C(=O)/C=C/c1cccs1)c1cccc([N+](=O)[O-])c1	18	1	28	50*	10	7	60*
Cc1ccc(CC(=O)NNC(=O)c2cccs2)cc1C	5	1	-10	16	-8	-5	x
COc1ccc(N2CCN(CCNC(=O)c3ccc4nc5ccccc5c(=O)n4c3)CC2)cc1	10	-15	0	2	13	37	x

Bioassay records (PubChem)
